From the supplement of paper PMC6555819

Columns and labels:
Test in all cases: PBM binding z-score (relative to random genomic background probes); higher = stronger binding; sequences stand for … in GC…GCGATTGACAGCGTAGAATGAAGG
[1] = test system: RARb homodimer (NR concentration 270 nM)
Outline: (§1)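 The probes on custom Agilent 4×180K protein-binding microarrays were double-stranded, with 34-nt variable regions bearing direct-repeat seeds, single-nucleotide variants, half-site ablations and random human genomic background sequences. Incubation lasted 1 h with ligand-free nuclear receptor dimers in PBS pH 7.4, 2% milk, 0.02% Triton X-100, 1 mM DTT, 0.2 mg/mL BSA and 0.4 mg/ml salmon testes DNA. Antibodies against each partner (one per run) detected bound dimers, and fluorescence scans were regression-normalized. Binding z-scores take the random background probes as reference.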

[2] = test system: RARg:RXRa (NR concentration 270 nM, RXRa partner concentration 90 nM)
Outline: as §1

[3] = test system: RARg homodimer (NR concentration 270 nM)
Outline: as §1

[4] = test system: RXRa DBDmut IVT, anti-RXR (DBD mutation: RXRa K156A/R161A, NR concentration 90 nM)
Outline: as §1

[5] = test system: RXRa homodimer (NR concentration 180 nM)
Outline: as §1

[6] = test system: THRa:RXRa (NR concentration 90 nM, RXRa partner concentration 90 nM)
Outline: as §1

[7] = test system: THRa homodimer (NR concentration 90 nM)
Outline: as §1

[8] = test system: VDR homodimer (NR concentration 270 nM)
Outline: as §1

Sequence	PBM binding z-score [1]	PBM binding z-score [2]	PBM binding z-score [3]	PBM binding z-score [4]	PBM binding z-score [5]	PBM binding z-score [6]	PBM binding z-score [7]	PBM binding z-score [8]
CAAACTAGGTCACCGGAAGGTCAAAGGCCGCATG	5.41	8.42	7.47	1.23	6.36	4.56	2.79	2.8
TAGCCTAGGTCATTGGGTCAGTATAGTACGCATC	4.17	5.16	5.23	1.87	3.63	3.25	1.84	2.21
CAAACTAGGTCACGAAAGGTCCAAGTCGAATGAC	3.73	5.23	5.73	1.55	4.45	3.87	1.39	1.55
TCTAGTTGGTCAACGGTCACACACTCGAAATGCG	2.49	1.51	2.16	1.24	1.23	0.548	0.185	0.188
ATCGAAAGGTCGTGTGGTGAGTATACAGAAAGGC	2.97	4.21	3.83	2.19	4.59	2.39	0.842	2.03
TCTTGTAGATCAACAGGAGGTTAAGACAGATCGA	0.499	0.964	0.323	0.507	0.916	0.703	-0.723	-0.102
GTAACGAGGGCAAAGTTGATAGCATCTGTCGACG	1.38	1.97	1.78	2.73	2.08	1.41	-0.0253	1.7
CCTAGCAGGCCACTCTGGGTCACTCAAGGCTTGA	2.05	1.36	1.45	0.0538	0.851	3.4	0.412	0.081
AGAATGAGGTTTTTAAGATCAGGGAATTGCGGTC	-0.159	-0.0419	-0.355	0.351	0.0313	0.216	-0.0732	-0.068
ATAAGTAGGTTATCGGGTCATTCAGTTTGCGCAT	3.12	3.44	2.43	1.57	3.55	3.29	2.93	4.49
TATACAGGGTCAAAGGCCACAGTACGAATGTCGA	3.85	6.13	5.62	3.08	7.97	3.53	1.28	3.15
TAGCCTAGGTCATTGGGCCAGTACAGTACGCATC	3.02	3.95	4.57	1.77	3.3	2.91	0.878	1.28
CCTCGGAGGACAGAAGGTCCGAGCTGTCCGCTTT	-0.0245	-0.392	-0.0646	0.0399	-1.02	-0.359	-0.311	0.0219
TGAATGAGCTTATAAGATCAGGGAACGTTGCAAA	-1.21	-0.305	-0.288	-1.2	-0.211	-0.371	-1.18	-0.577
TCTAATAGTTGATTAGGGCAACCGAAACAGCGGA	0.599	0.338	0.66	0.755	0.708	0.551	-0.0484	-0.0344
CCTACTGGGGCAAGGTCATTGATCAGTCAAAGCA	3.3	4.12	3.61	1.28	3.54	3.25	1.6	3.27
CCTATTAGTTGACCAGAAGGGCAACCGAAGCTCG	1.88	1.45	0.985	0.633	0.786	0.606	0.383	0.595
GCGACTGGGGCATCAGCCGGTTACCATAACTTAA	0.131	0.11	0.063	-0.636	-0.543	-0.0849	-0.579	-0.974
TCTTGTATATCAAAGGTTAAGAAAGCCGAAGCCT	1.82	1.98	1.32	0.935	2.92	1.58	0.181	0.26

Sequence	PBM binding z-score [1]	PBM binding z-score [2]	PBM binding z-score [3]	PBM binding z-score [4]	PBM binding z-score [5]	PBM binding z-score [6]	PBM binding z-score [7]	PBM binding z-score [8]
TTTTGTAGATCAATAGAGGTTAAGAAAGTGCGCT	1.27	0.945	0.869	-0.0202	1.52	2.28	-0.0563	0.777
GCTGCTAGGTCAGGTTGGTCAGCTATCGGGTACG	2.73	2.44	3.56	0.759	0.93	1.84	0.785	0.204
TAGCCTAGGTCATTGGGCCCGTATAGTACGCATC	2.73	3.69	4.06	1.8	2.68	3.01	1.43	0.994
TCGAGTAGGTTAGGGGCATTCCGAATGGCGTCGA	0.646	0.44	-0.221	0.278	0.54	0.556	-0.0824	0.859
ATCTCTAGGTAACAGTTCAGTGAATCCCGAGGAT	0.815	0.757	0.845	0.0711	0.513	0.831	0.517	0.915
GTACCAAGGTTAATAGGTCGTTGATGAGTAGGCG	2.14	3.29	2.07	0.518	2.5	1.68	0.196	0.941
CAGGCTAGGTCAGGGCCAGTATAGGAGGAACGTT	2.77	3.07	4.16	-0.54	1.45	1.95	0.49	0.035
TCTCGGCGGACACGAAGGTCAGAGCTTTCCAGAG	2.83	2.03	2.17	0.141	1.28	1.16	-0.151	0.187
TTACCAAGGTGAAAGGCCGTTGATGCACGCCTTG	1.1	0.963	0.384	-0.3	1.3	1.45	0.31	-0.0991
TCTTGTATATCAAGCAGGTTAAGAAAGCCTGAGT	0.552	0.261	-0.15	0.788	0.587	0.47	-0.282	0.228
ACTTACGGGTCAACGAGGTAATAGCACGCGTATA	3.07	5.4	5.19	2.15	6.11	4	0.859	1.79
ATCTCTAGGTAAGACTCAGTTGAGTGAAGAACGC	-0.154	0.15	0.0573	0.17	-0.0983	0.492	0.309	0.119
CGTCCAAGTTCATAGGAGGTCAGTGAAGACAGAT	4.1	4.63	5.14	4.98	3.69	4.73	1.52	6.53
ACTCGGAGGACCAAGGTCAGAGCTACGCCAGTGA	2.9	2.35	2.61	0.197	2.03	2.44	1.17	0.899
TTACCAAGGTGAGCTGAGGTCGTCGATCCAACTC	1.49	1.37	1.36	-0.22	1.75	4.74	2.4	1.02
CCTAGTTGCTCAAGGTCACACACGCTATAGGTAC	4.14	4.56	4.78	2.19	4.8	4.05	4.51	4
AGTATGAGGTTAAGATCAGGGAAACAGAATACAT	1.09	2.13	1.66	0.674	2.42	2.63	0.96	0.755
GGAACGAGGGCAAGTTGAAAGCAGAGTTTGATGG	1.57	1.12	1.98	2.41	0.747	1.12	0.0724	1.92
ACTATTAGTGGAGACGAGGGCAACCGATAGGTTG	0.803	0.333	0.653	0.323	0.276	1.45	-0.218	0.427

Sequence	PBM binding z-score [1]	PBM binding z-score [2]	PBM binding z-score [3]	PBM binding z-score [4]	PBM binding z-score [5]	PBM binding z-score [6]	PBM binding z-score [7]	PBM binding z-score [8]
ATCTCTAGGTAAGACTGAGTTCAGTGAAGAACGC	1.05	0.569	0.377	1.38	0.265	1.25	0.797	3.47
AGTCAAAGTTCATCTAGGTAACGTACGATATGCT	3.93	5.49	5.82	4.69	4.69	3.28	0.448	5.04
CCGGCTGGGGCATAAGGTTACCATAAGCCAGCCC	1.62	1.83	1.05	-1.59	0.983	1.93	0.912	-0.374
ATCGAAAGGTCGAGGTTAGTATAGAGAAAGGGAA	2.8	4.49	4.52	1.18	4.37	2.51	0.341	0.514
GCGACTGTGGCAAAGCAGGTTACCATAAGGTTGG	0.168	-0.101	-0.193	-0.432	0.102	1.22	-0.306	-1.03
CCGACTGGGGCAAAAAGGTTACCATACCATCCGG	2.34	1.8	1.6	-0.333	1.7	1.21	0.0277	0.374
CCTTACGGGTCACTGACAGGTTGTAGCATTTGGA	3.13	5.06	4.23	2.01	4.67	2.65	0.174	0.754
CCTACTGGGCCACGAAAGGTCATTGAGTCAGTGA	4.62	4.82	4.58	0.536	5.23	3.79	0.857	1.69
ACAGACTGGTGATGAAGGTAACTCAGGCTATCAT	-0.356	-0.329	0.0364	-0.417	-0.393	0.478	-0.264	-0.921
TCATAAAGGTAAATGCTAGGTGAAAGTCCGATCT	0.719	1.03	0.541	1.87	1.05	2.03	0.511	0.333
AGAATGACGTTACCAAAGATCAGGGAAACGCTTG	-0.559	0.085	0.256	-0.636	0.0989	-0.427	-0.611	0.0201
GATACAGGGTCGAGGCCAGAGTACGCGTATTGAT	1.31	1.98	1.9	0.497	2.13	1.67	0.075	0.897
CCAGACAGGTGAGAGGTAACTCAGTCTGGTACGC	0.491	0.564	0.526	-0.348	0.784	0.574	-0.109	-0.514
CCGGCTGGGGCAAAGGTTACCATACTCAGTACGA	2.25	3.68	1.69	-0.158	3.6	1.77	-0.377	-0.169
CCTAGCAGGCCAATCTGAGTCACTCAAGGCTTGA	-0.614	-0.539	-0.118	0.122	-0.769	-0.175	-0.499	-0.793
CGTCCAAGTTCAAGGTAACGTAACAGAAAGCAGC	2.23	2.83	3.21	4.37	2.15	2.6	1.66	3.39
CCAGACAGGTGAGAAGGTAACGCAGCCTCGATTA	0.798	0.793	0.415	0.201	0.556	0.331	0.41	-0.143
AATACTGGGTCACTAGGCCAGAGTAGGTACGAAT	2.47	2.99	3.54	0.506	2.37	1.81	0.283	0.859
